The values that follow come from the supplement of paper PMC4894684.

Where a name gives a salt, the structure may show the parent alone. ± gives the standard deviation of the averaged measurements.

The subject of the assay is Toxoplasma gondii RH (in HFF). Nature of the assay: parasite growth relative to the screen mean (all compounds = 100%); higher = less inhibition of parasite growth. Conditions: 5 µM; 72 h; oxygen 21 %. The gist of the method: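 Library compounds (10 mM DMSO stocks) were pin-transferred to 5 µM final onto confluent human foreskin fibroblasts in 96-well plates, then infected within 2 h with RH β-Gal–GFP Toxoplasma (MOI 1:5) and grown 72 h at 21% O2. Parasite number came from a CPRG β-Gal assay against in-plate standard curves. Growth is expressed relative to the screen mean (all compounds = 100%), averaged over two screens. Uninfected host-cell viability was checked by CellTiter-Blue.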
With `CN(C)CCCSc1ccccc1NC(=O)/C=C/c1ccccc1` [Cinanserin hydrochloride], the parasite growth turned out to be 120 ± 9.6%. In the case of `COCCOC(=O)C1=C(C)NC(C)=C(C(=O)OC/C=C/c2ccccc2)C1c1cccc([N+](=O)[O-])c1` (stereo not given) [Cilnidipine] it was 27.9 ± 21%; in that of `O=c1c(-c2ccc(O)cc2)coc2cc(O)cc(O)c12` [Genistein], 148 ± 28%; in that of `CC[N+](CC)(CC)CC(=O)Nc1c(C)cccc1C` [QX 314 bromide], 63.6 ± 9.3%. The compound `COCCCC/C(=N\OCCN)c1ccc(C(F)(F)F)cc1` [Fluvoxamine maleate] had a parasite growth of 49.7 ± 11%. As to `Cc1ccccc1N=Nc1ccc(NC(=O)c2ccnn2C)c(C)c1`, the parasite growth turned out to be 82.7 ± 23%. The same measure for `O=c1oc(-c2ccc(C(F)(F)F)cc2)nn1Cc1cc(Cl)ccc1O`: 146 ± 11%; for `CCOc1cc(C(=O)Nc2ccc(Cl)c(-c3nc4ccccc4[nH]3)c2)cc(OCC)c1OCC`: 23.3 ± 3.9%. The compound `CC(C)NC[C@H](O)COc1cccc2[nH]ccc12` [(S)-(-)-Pindolol] gave a parasite growth of 127 ± 20%. As to `CC1(C)CCC(C)(C)c2cc(C(=O)Nc3ccc(C(=O)O)cc3)ccc21`, the parasite growth amounted to 113 ± 4.7%. The same measure for `C[C@H](NC(=O)/C(C#N)=C/c1ccc(O)c(O)c1)c1ccccc1` [Tyrphostin B44, (+) enantiomer]: 154 ± 41%. In the case of `COc1ccc(NC(=O)c2ccc(-c3ccc(-c4noc(C)n4)cc3C)cc2)cc1OCCN(C)C`, the parasite growth was below 0%. In the case of `O=C(O)C1=CCCN(CCON=C(c2ccccc2)c2ccccc2)C1` it was 159 ± 9.8%. As to `COc1cc(C[C@H]2C(=O)OC[C@@H]2Cc2ccc(OC)c(OC)c2)ccc1O` [Arctigenin], the parasite growth came to 125 ± 10%. In the case of `CCN(CC)CCCCC1CCN(CC(=O)N2c3ccccc3C(=O)Nc3cccnc32)CC1` it was 141 ± 17%.
